The full list was thinned out, with hits kept by preference.
Cruzain inh Det: inhibitors of Trypanosoma cruzi cruzain with detergent. P25779. purified cruzain, Z-FR-AMC fluorescence, 0.01% Triton. Potency, µM, for inactives: max response, negative = inhibition, most hits filed as inhibitors. 200,000 tested, 0.43% active. AID 1478;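 also: plate controls were neutral wells for no effect and buffer without enzyme for full effect; nearly all actives have a fitted effect of over 40% in size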
Target sequence (P25779 123-467 limits assumed): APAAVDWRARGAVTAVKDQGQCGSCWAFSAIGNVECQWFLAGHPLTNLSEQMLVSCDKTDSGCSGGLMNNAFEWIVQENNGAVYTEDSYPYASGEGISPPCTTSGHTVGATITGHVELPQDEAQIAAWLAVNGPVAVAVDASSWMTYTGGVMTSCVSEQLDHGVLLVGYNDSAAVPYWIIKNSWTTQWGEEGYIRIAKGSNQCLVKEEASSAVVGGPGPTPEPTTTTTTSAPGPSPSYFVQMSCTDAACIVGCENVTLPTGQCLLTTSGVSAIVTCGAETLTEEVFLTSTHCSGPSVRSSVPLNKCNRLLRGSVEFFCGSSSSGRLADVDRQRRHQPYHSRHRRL
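15 min RT preincubation of 1.5 nM cruzain with compound, then 2 uM Z-FR-AMC added; kinetic AMC fluorescence, 60 s delta. Triton X-100 0.01%, pH 5.5.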
NS1 function inh: blocks influenza NS1 protein function; 270,000 tested, 0.4% active; Potency, µM (titrated, usually from 46.1 µM), for the others: top-dose activity, positive = more growth; AID 2326; calls by dose curve; also: actives are rising curves; nearly all actives have a fitted effect of over 50% in size
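Compounds were scored for reversing the slow growth caused by influenza A NS1 in S. cerevisiae, measured by optical density at 600 nm. Assay medium contained 2% galactose at pH 6.0; NS1-free yeast of the same strain were the positive control.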
Cruzain inh noDet: cruzain (T. cruzi) inhibition without detergent | P25779 | purified cruzain, Z-FR-AMC fluorescence, no detergent | Potency, µM, for inactives: max response, negative = inhibition, most hits filed as inhibitors | 200,000 tested, 2.3% active | AID 1476;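 also: plate controls were enzyme without inhibitor for no effect and buffer without enzyme for full effect; nearly all actives have a fitted effect of over 40% in size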
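Detergent-free condition (0.00005% Triton X-100) in acetate buffer pH 5.5 with DTT. 1.5 nM enzyme and compound were pre-mixed 15 min, then 2 uM Z-FR-AMC substrate added; reaction progress from fluorescence change between first and third reads (60 s).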
* marks the source's active call; other numbers are inactive results. Unless noted, calls follow the shape of the dose curve; as a rule, active = well fitted curve in the direction sought with a large enough effect; inconclusive = small, poorly fitted or top-dose-only effect, or another doubt; inactive = no such curve, though single readings can be large; an effect the other way counts as inactive or inconclusive. Potency is read from the fitted curve at half-maximal effect.

For CCN(C(=O)CSc1nc2ccccc2n1Cc1ccc(C(=O)OC)cc1)c1ccccc1 the results were Cruzain inh Det -4% and Cruzain inh noDet 21%.
Screening Nc1nc2c(nc(Sc3ccc(Cl)cc3)n2C2OC(CO)C(O)C2O)c(=O)[nH]1 (stereo not given) returned Cruzain inh Det 1% and Cruzain inh noDet 0%.
For O=C(CCSc1ccccc1)Nc1nc2c(s1)COc1ccccc1-2 the results were Cruzain inh Det -7%, NS1 function inh 3% and Cruzain inh noDet 32µM*.
`C=CCC(C)(O)CCc1ccccc1` (stereo not given) gave Cruzain inh Det 4% and Cruzain inh noDet -6%.
Cc1[nH]nc2c1C(c1ccc(F)cc1)C(C#N)=C(N)O2 (stereo not given) was read as Cruzain inh Det -3%, NS1 function inh 5% and Cruzain inh noDet -10%.
`CCOc1ccc(C(=O)Nc2ccc3oc(-c4ccc5ccccc5c4)nc3c2)cc1` gave Cruzain inh Det -1% and Cruzain inh noDet -3%.
O=[N+]([O-])c1cc(S(=O)(=O)N2CCCC2)ccc1N/N=C1/CCCc2ccccc21 was read as Cruzain inh Det -6%, NS1 function inh 2% and Cruzain inh noDet 16µM*.
Screening N#CC1=C(N)n2c(s/c(=C\c3cccs3)c2=O)=C(C#N)C1c1cccs1 (stereo not given) returned Cruzain inh Det -24%, NS1 function inh 25% and Cruzain inh noDet 25µM*.
`Nc1ccc2cc3ccccc3cc2c1` gave Cruzain inh Det 0% and Cruzain inh noDet 13µM*.
Screening NCCC[C@@H](CC(=O)N[C@@H]1CCNC[C@H]1C(=O)N[C@H](CC(=O)N[C@@H](CCC(=O)O)CC(=O)O)Cc1c[nH]c2ccccc12)NC(=O)C[C@H](Cc1c[nH]c2ccccc12)NC(=O)[C@@H]1CNCC[C@H]1N returned Cruzain inh Det 3% and Cruzain inh noDet -3%.
Nc1nnc(SCC(=O)Nc2cccc3ccccc23)s1 was read as NS1 function inh -4%.
`COc1ccc(/C=C/C(=O)Oc2cccc(/C=N/NC(=O)c3cccc(F)c3)c2)cc1` gave Cruzain inh Det 1%, NS1 function inh 8% and Cruzain inh noDet inconclusive.
`O=C(Nc1cccc2cccc(NC(=O)c3ccco3)c12)c1ccco1` gave Cruzain inh Det -2%, NS1 function inh 7% and Cruzain inh noDet 25µM*.
For O=c1cc(CN2CCN(c3ccccc3)CC2)c2c(ccc3ccccc32)o1 the results were Cruzain inh Det 3%, NS1 function inh -19% and Cruzain inh noDet inconclusive.
`COc1cc(OC)cc(C(=O)NCCc2csc(-c3ccc(C(F)(F)F)cc3)n2)c1` gave Cruzain inh Det -14% and Cruzain inh noDet inconclusive.
Cn1c(=O)oc2cc(S(=O)(=O)NC(Cc3ccccc3)C(=O)Nc3ccc(F)cc3)ccc21 (stereo not given) was read as Cruzain inh Det 2% and Cruzain inh noDet -4%.
Screening O=C(N/N=C/c1cccc([N+](=O)[O-])c1)c1cc2c(ccc3ccccc32)o1 returned Cruzain inh Det -13%, NS1 function inh 4% and Cruzain inh noDet 10µM*.
For O=C(CCS(=O)(=O)c1cccs1)Nc1ccc(C(=O)Nc2cccc(Cl)c2)cc1 the results were Cruzain inh Det -11% and Cruzain inh noDet -25%.
Cc1[nH]c2c(C)cccc2c1CCNC(=O)c1ccc2c(c1[N+](=O)[O-])C(=O)c1ccccc1C2=O was read as Cruzain inh Det 3%, NS1 function inh -6% and Cruzain inh noDet 7.9µM*.
Screening CCOC(=O)C1=C(C)NC(=O)NC1c1cn(-c2ccccc2)nc1-c1ccc(OC(C)C)cc1 (stereo not given) returned Cruzain inh Det -17% and Cruzain inh noDet 20%.
`O=[N+]([O-])c1ccc(Nc2nc(N/N=C/c3cccc(F)c3)nc(N3CCCC3)n2)cc1` gave Cruzain inh Det -3%, NS1 function inh 23% and Cruzain inh noDet 16µM*.
For O=C(CSc1nncn1-c1ccccc1)Nc1ccc(F)cc1F the results were NS1 function inh -2%.
`C/C=C1/C(=O)C[C@H]2[C@@H]3CCC4=CC(=O)CC[C@]4(C)[C@H]3CC[C@]12C` gave Cruzain inh Det -1% and Cruzain inh noDet 5%.
Screening Cc1nc(C)c(C(=O)C2=C(O)C(=O)N(CCN(C)C)C2c2cccs2)s1 (stereo not given) returned Cruzain inh Det 1%, NS1 function inh 6% and Cruzain inh noDet -7%.
For CCOc1ccc(/C=C/c2nc(C#N)c(NC(C)CC)o2)cc1 (stereo not given) the results were Cruzain inh Det -1% and Cruzain inh noDet 8%.
`Cc1ccc2cccc(NC(=O)c3ccc(-c4cc(Cl)ccc4Cl)o3)c2n1` gave Cruzain inh Det 1% and Cruzain inh noDet 2%.
`CCOc1ccc(-n2c(SCC(=O)Nc3ccc4c(c3)OCO4)nc3ccccc3c2=O)cc1` gave Cruzain inh Det 4%, NS1 function inh 24% and Cruzain inh noDet inconclusive.
For CCOc1ccc(-c2cc3nc(C4CCN(C(=O)OC(C)(C)C)CC4)c(C(=O)Nc4ccc(C)c(F)c4)cn3n2)cc1 the results were Cruzain inh Det -5% and Cruzain inh noDet inconclusive.
Screening O=c1c(CCc2ccccc2)nc2cnc(Nc3ccccc3)nc2n1Cc1cccs1 returned Cruzain inh Det 4% and Cruzain inh noDet 25µM*.
CCOC(=O)C(=O)Nc1nc(-c2ccc3c(c2)CCN3C(=O)C2CC2)c(C)s1 was read as NS1 function inh 9%.
CCCS(=O)(=O)NCCc1csc(-c2cccnc2)n1 was read as NS1 function inh -1%.
`O=C(NCC#CCOCc1ccccc1)c1ccccc1` gave Cruzain inh Det 11µM*, NS1 function inh -9% and Cruzain inh noDet 13µM*.
For COc1ccc(CNC(=O)c2ccc3c(c2)N(Cc2ccccc2)C(=O)c2ccccc2S3(=O)=O)cc1 the results were Cruzain inh Det 1% and Cruzain inh noDet inconclusive.
For COc1ccc(N2C(=O)CS(=O)(=O)C23C(=O)N(Cc2ccccc2)c2ccccc23)cc1 (stereo not given) the results were Cruzain inh Det -3% and Cruzain inh noDet 3.2µM*.
Screening CCN(CC)Cc1c(O)ccc2c(C)c(CC(=O)OC)c(=O)oc12 returned Cruzain inh Det 25µM*, NS1 function inh -5% and Cruzain inh noDet inconclusive.
`O=C(O)c1ccc2cc(-c3ccc(O)c(C45CC6CC(CC(C6)C4)C5)c3)ccc2c1` gave Cruzain inh Det inconclusive and Cruzain inh noDet -14%.
Screening O=C(Nc1nc(-c2ccc(F)c(F)c2)cs1)c1ccc(OCC2CCCO2)cc1 (stereo not given) returned Cruzain inh Det -5%, NS1 function inh 11% and Cruzain inh noDet inconclusive.
Cc1cc(=O)oc2cc(O)c(O)cc12 was read as Cruzain inh Det 0% and Cruzain inh noDet inconclusive.
For O=C1c2cccc3c([N+](=O)[O-])ccc(c23)C(=O)N1c1ccccn1 the results were Cruzain inh Det -11%, NS1 function inh -52% and Cruzain inh noDet -4%.
NCCCCCCN was read as Cruzain inh Det 5% and Cruzain inh noDet -7%.
Screening COC(=O)c1cc2sc(C)cc2n1Cc1ccc(Br)cc1F returned Cruzain inh Det -6% and Cruzain inh noDet inconclusive.

Screening results (PubChem)
